From PubChem BioAssay (EPA / NIEHS)
Inconclusive results are not listed. Activity calls are given as the source filed them. The calls were made as follows, unless noted: active = hit-call score of the fitted dose curve at least 0.9, where 1 is the maximum; inactive = score below 0.9.

Legend:
[1] = CCTE_Shafer_MEA_dev_firing_rate_mean: CCTE's Neural Network Formation Assay for Mean Firing Rate, Shafer Lab (AID 2284031);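 as to AC50: curve fitted for loss of firing so AC50 reflects decreased mean firing rate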
Outline: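 Rat primary cortical neurons were seeded on multielectrode arrays and treated from plating through day 12, with redosing at each feed. Spontaneous spiking was recorded four times; mean firing rate AUC was fitted downward against DMSO.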

[2] = CCTE_Shafer_MEA_dev_per_burst_spike_percent: CCTE's Neural Network Formation Assay for Percent of Spikes in a Burst, Shafer Lab (AID 2284032);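 as to AC50: fitted as a decrease in burst spike percentage below DMSO baseline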
Outline: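 Rat primary cortical neurons on 16-electrode MEA wells, dosed from plating day 0 for 12 days with renewal on DIV 5 and 9; spikes-in-bursts percentage averaged over bursting electrodes, collapsed as AUC across days 5, 7, 9, 12; loss direction versus DMSO.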

[3] = CCTE_Shafer_MEA_dev_active_electrodes_number: CCTE's Neural Network Formation Assay for Number of Active Electrodes, Shafer Lab (AID 2284040; active = hit-call score of the fitted dose curve at least 0.9, where 1 is the maximum;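 as to AC50: potency for loss of active electrodes versus DMSO so lower counts are hits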)
Outline: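 Primary rat cortical neurons on 16-electrode MEA wells, exposed from day 0 through day 12 with compound renewed at DIV 5 and 9 feeds. Active electrodes (mean firing ≥5 spikes/min) counted at DIV 5, 7, 9, 12; trapezoidal AUC across days, loss-of-signal versus DMSO.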

[4] = CCTE_Shafer_MEA_dev_burst_rate: CCTE's Neural Network Formation Assay for Burst Rate, Shafer Lab (AID 2284042);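 as to AC50: potency for loss of burst rate below DMSO control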
Outline: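 Exposure ran continuously over 12 days of network development in rat cortical cultures, with compound refreshed during full media changes on DIV 5 and 9. Single-electrode bursts per recording time, well-mean over active electrodes, trapezoidal AUC across days 5–12, fitted downward relative to DMSO.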

[5] = CCTE_Shafer_MEA_dev_bursting_electrodes_number: CCTE's Neural Network Formation Assay for Number of Bursting Electrodes, Shafer Lab (AID 2284043; active = hit-call score of the fitted dose curve at least 0.9, where 1 is the maximum;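 as to AC50: potency is for loss of bursting electrodes relative to DMSO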)
Outline: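 Primary rat cortical neurons were cultured on PEI-coated 48-well MEA plates (16 electrodes/well) and exposed from plating through day 12, with compound renewed at feeds on DIV 5 and 9. Electrodes bursting ≥1 per 2 min were counted on DIV 5, 7, 9, 12; trapezoidal AUC taken.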

[6] = CCTE_Shafer_MEA_dev_per_burst_interspike_interval: CCTE's Neural Network Formation Assay for Burst Interspike Interval, Shafer Lab (AID 2284044);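 also: mean spike spacing inside bursts as AUC over recordings on days 5 7 9 12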;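 as to AC50: potency for a decrease of within-burst interspike interval below DMSO level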
Outline: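 Neurons from rat cortex plated onto PEI-coated MEA wells with laminin […] at 1.5 x 10^5 cells/well, then treated from day 0. Media and compound fully replaced on DIV 5 and 9. Extracellular spontaneous firing recorded four times; interspike interval per burst summarised as AUC.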

[7] = CCTE_Shafer_MEA_dev_burst_duration_mean: CCTE's Neural Network Formation Assay for Mean Burst Duration, Shafer Lab (AID 2284045);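 as to AC50: curve fitted for loss meaning shorter burst duration than DMSO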
Outline: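 Primary rat cortical neurons on PEI-coated 16-electrode MEA wells, exposed from plating through day 12 with compound renewed at DIV 5 and 9; spontaneous activity recorded days 5, 7, 9, 12. Well-mean burst duration collapsed as trapezoidal AUC, fitted for loss versus DMSO.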

[8] = CCTE_Shafer_MEA_dev_interburst_interval_mean: CCTE's Neural Network Formation Assay for Mean Interburst Interval, Shafer Lab (AID 2284046);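 also: well-mean interburst interval of bursting electrodes as AUC over four recording days; curve fitted for decrease in interburst interval relative to DMSO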
Outline: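 Primary rat cortical neurons on PEI-coated 48-well MEA plates (laminin added with cells at plating) (16 electrodes/well), exposed from plating day 0 with renewal at DIV 5 and 9. Mean inter-burst interval averaged over bursting electrodes, AUC across days 5, 7, 9, 12; DMSO baseline.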

[9] = CCTE_Shafer_MEA_dev_inter_network_spike_interval_mean: CCTE's Neural Network Formation Assay for Mean Inter-network Spike Interval, Shafer Lab (AID 2284047);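 as to AC50: potency for a decrease in mean inter-network spike interval below DMSO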
Outline: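 Mean time between consecutive network-spike peaks, recorded extracellularly (adaptive spike detection) on DIV 5, 7, 9 and 12, summarized as trapezoidal AUC. Rat cortical cultures on MEAs dosed continuously days 0–12, re-dosed at feeds; loss-of-signal fit relative to DMSO.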

[10] = CCTE_Shafer_MEA_dev_network_spike_number: CCTE's Neural Network Formation Assay for Number of Network Spikes, Shafer Lab (AID 2284048);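 also: synchronized bursts across electrodes counted on days 5 7 9 12 and integrated as AUC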;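 as to AC50: fit as a loss of signal meaning fewer network spikes than DMSO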
Outline: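 Primary rat cortical neurons were seeded at 1.5 x 10^5 cells/well on PEI-coated 16-electrode MEA wells with laminin, exposed from plating day 0, compound renewed at DIV 5 and 9. Network spikes were recorded on days 5, 7, 9, 12 and summarized as trapezoidal AUC versus DMSO.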

[11] = CCTE_Shafer_MEA_dev_spike_duration_mean: CCTE's Neural Network Formation Assay for Mean Spike Duration, Shafer Lab (AID 2284051);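 also: mean network spike duration pooled as area under curve over DIV 5 to 12 recordings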;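 as to AC50: potency for a decrease in mean network spike duration versus DMSO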
Outline: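 Spontaneous activity was recorded on days 5, 7, 9 and 12 from rat cortical cultures grown on microelectrode arrays and dosed continuously from day 0, with media and compound renewed after the DIV 5 and 9 recordings. Network-spike duration was collapsed by area under the curve.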

[12] = CCTE_Shafer_MEA_dev_network_spike_duration_std: CCTE's Neural Network Formation Assay for Standard Deviation of Network Spike Duration, Shafer Lab (AID 2284052);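 also: hits are decreases in network spike duration SD versus DMSO vehicle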
Outline: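 Network spike duration variability was collapsed across recordings on days 5, 7, 9 and 12 by trapezoidal area-under-curve and fitted downward against DMSO. Cultures were rat cortical neurons on PEI-coated MEA plates, dosed continuously from plating, refed with compound DIV 5/9.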

[13] = CCTE_Shafer_MEA_dev_per_network_spike_spike_number_mean: CCTE's Neural Network Formation Assay for Mean Number of Spikes in a Network Spike, Shafer Lab (AID 2284053);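 as to AC50: fitted as decrease in spikes per network spike relative to DMSO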
Outline: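 Mean spike count within each network spike, taken in a 0.05 s window at its peak, was recorded on days 5, 7, 9 and 12 and integrated as trapezoidal area under the curve. Rat cortical cultures on MEA plates received continuous compound from day 0, refreshed at medium changes on DIV 5 and 9.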

[14] = CCTE_Shafer_MEA_dev_per_network_spike_spike_percent: CCTE's Neural Network Formation Assay for Percent of Spikes in a Network Spike, Shafer Lab (AID 2284054)
Outline: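 Primary rat cortical neurons on 16-electrode MEA wells (PEI-coated, laminin at plating), exposed from day 0 with renewal at DIV 5 and 9; spikes within 0.05 s of network-spike peaks over total spikes, AUC across days 5, 7, 9, 12.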

[15] = CCTE_Shafer_MEA_dev_LDH: CCTE's Lactate Dehydrogenase Assay for Cytotoxicity in the Neural Network Formation Assay, Shafer Lab (AID 2284068; active = hit-call score of the fitted dose curve at least 0.9, where 1 is the maximum;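 also: exposure for twelve days from plating with re-dosing on DIV 5 and 9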)
Outline: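 Primary rat cortical neurons were cultured on PEI-coated MEA plates and exposed from plating through day 12, with compound renewed at medium changes on DIV 5 and 9. LDH activity was read spectrophotometrically; loss of signal versus DMSO indicates reduced viability.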

[16] = CCTE_Shafer_MEA_dev_mutual_information_norm: CCTE's Neural Network Formation Assay for Mutual Information Normalization, Shafer Lab (AID 2284091);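 as to AC50: mutual information between electrodes summarised as area under curve across four recording days; potency is for a decrease in mutual information relative to DMSO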
Outline: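 Rat cortical cultures, 48-well MEA, continuous exposure DIV 0–12 with full media/compound change DIV 5 and 9. Readout: inter-electrode mutual information, AxIS adaptive spike detection; AUC across DIV 5/7/9/12 recordings; DMSO baseline, negative fitting direction.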

[17] = CCTE_Shafer_MEA_dev_correlation_coefficient_mean: CCTE's Neural Network Formation Assay for Mean Correlation Coefficient, Shafer Lab (AID 2284093);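 as to AC50: well mean pairwise spike train correlation integrated as AUC over recording days 5 to 12; potency fitted for loss of correlation relative to DMSO vehicle wells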
Outline: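 Primary rat cortical neurons on PEI-coated 48-well MEA plates (16 electrodes/well) were exposed from plating day 0 through DIV12, with compound renewed at DIV5 and 9. Pairwise spike correlations were averaged per well; trapezoidal AUC across DIV5, 7, 9, 12.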

[18] = UKN2_HCS_IMR90_neural_migration: University of Konstanz (UKN) Leist Lab Neural Crest Cell Migration Assay in human induced IMR90 Pluripotent Stem Cells (UKN2) (AID 2284204); conditions: actives raise or lower the signal
Outline: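 iPSC-derived IMR90 neural crest cells on PLO/laminin/fibronectin were seeded around silicone stoppers; after stopper removal, migration in N2-S medium with EGF and FGF ran 24 h before 24 h chemical exposure. Calcein-AM/Hoechst high-content imaging; bidirectional fit versus DMSO.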

Measured: AC50

C[n+]1ccc(-c2ccccc2)cc1
active: [3] 4.33 µM | [5] 4.7 µM | [15] 4.7 µM | [17] 8.7 µM
inactive: all other assays above

CC1(C)C(C=C(Cl)c2ccc(Cl)cc2)C1C(=O)OC(C#N)c1ccc(F)c(Oc2ccccc2)c1 (centres undefined)
inactive: [7] | [18]
active: [1] 4.24 µM | [2] 13 µM | [3] 12.8 µM | [4] 9.91 µM | [5] 12.9 µM | [6] 7.6 µM | [8] 13.6 µM | [9] 4.11 µM | [10] 14.4 µM | [11] 5.21 µM | [12] 6.89 µM | [13] 6.7 µM | [14] 23.3 µM | [15] 14.3 µM | [16] 5.42 µM | [17] 12.8 µM

CCOP(=S)(OCC)SCS(=O)C(C)(C)C (centres undefined)
inactive: all assays above

CCOP(=O)(OCC)OC(Cl)C(Cl)(Cl)Cl (centres undefined)
active: [1] 1.64 µM | [2] 1.32 µM | [3] 2.52 µM | [4] 0.945 µM | [5] 1.1 µM | [6] 3.48 µM | [7] 1.22 µM | [8] 3.57 µM | [10] 0.833 µM | [11] 1.39 µM | [12] 0.602 µM | [13] 1.92 µM | [14] 2.25 µM | [15] 0.825 µM | [16] 0.797 µM | [17] 1.13 µM
inactive: [9] | [18]

O=C(O)CNCP(=O)(O)O
not listed: [18]
inactive: all other assays above

CP(=O)(O)CCC(N)C(=O)O (centres undefined)
not listed: [5]
inactive: all other assays above

COP(=O)(OC)SCN1C(=O)c2ccccc2C1=O
inactive: all assays above
